Results from PubChem BioAssay (Tox21).
Results filed as inconclusive are left out. Calls of active or inactive are those of the source. Calls come from the whole dose curve; as a rule, active = well fitted curve in the direction sought with a large enough effect in the repeat runs; inconclusive = weak or mixed curves; inactive = no such curve, though single readings can be large; an effect the other way counts as inactive or inconclusive.

Key:
[1] = A CellTox Green Cytotoxicity Assay to monitor cytotoxicity in HEK293 cells - 40 hour (AID 1224871); note: nearly all actives have a fitted effect of over 45% in size
Summary of the method: (§1)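 Real-time, in one plate: 600 HEK293 cells/well with dead-cell DNA dye, pinned compound after 5 h, 37 C incubation over 40 h; viable cells give no appreciable fluorescence.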

[2] = qHTS RealTime-Glo MT Cell Viability Assay in HEK293 cells - 16 hour (AID 1224872); note: top concentration of the series differs between compounds; nearly all actives have a fitted effect of over 50% in size
Summary of the method: (§2)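 Reads taken at 0, 8, 16, 24, 32 and 40 h from the same wells. HEK293 cells (600/well) carried RealTime-Glo reagents from seeding, with compound added after a 5 h settle at 37 C.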

[3] = qHTS RealTime-Glo MT Cell Viability Assay in HepG2 cells - 8 hour (AID 1224873); note: nearly all actives have a fitted effect of over 55% in size
Summary of the method: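 HepG2 cells (600/well) mixed with RealTime-Glo MT reagent, settled 5 h at 37 C/5% CO2 before compound addition. Nonlytic NanoLuc luminescence from viable-cell prosubstrate reduction read repeatedly during 40 h treatment at 37 C.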

[4] = qHTS RealTime-Glo MT Cell Viability Assay in HEK293 cells - 40 hour (AID 1224874); settings: RealTime-Glo luminescence; max response: active compounds read low; note: nearly all actives have a fitted effect of over 50% in size
Summary of the method: (§3)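 Kinetic, non-lysing viability readout. Seed HEK293 (600/well) with reagent, incubate 5 h at 37 C/5% CO2, pin 23 nL compound in DMSO, incubate at 37 C, read luminescence at 0, 8, 16, 24, 32, 40 h.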

[5] = A CellTox Green Cytotoxicity Assay to monitor cytotoxicity in HEK293 cells - 24 hour (AID 1224875); note: series mostly up to about 77 µM; nearly all actives have a fitted effect of over 45% in size
Summary of the method: as §1

[6] = A CellTox Green Cytotoxicity Assay to monitor cytotoxicity in HepG2 cells - 16 hour (AID 1224876); note: nearly all actives have a fitted effect of over 45% in size
Summary of the method: (§4)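 Cytotoxicity was tracked as dead-cell DNA fluorescence in HepG2 cells treated with test compounds at 37 C; each time-point value comes from one kinetic series spanning 0, 8, 16, 24, 32 and 40 h.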

[7] = qHTS RealTime-Glo MT Cell Viability Assay in HepG2 cells - 32 hour (AID 1224877); note: nearly all actives have a fitted effect of over 55% in size
Summary of the method: (§5)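 HepG2 suspension premixed with RealTime-Glo reagents is plated at 600 cells per well and left 5 h at 37 C/5% CO2. Compounds in DMSO then go in, and bioluminescence reflecting viable cell number is recorded over 40 h.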

[8] = A CellTox Green Cytotoxicity Assay to monitor cytotoxicity in HepG2 cells - 24 hour (AID 1224878); note: nearly all actives have a fitted effect of over 45% in size
Summary of the method: as §4

[9] = A CellTox Green Cytotoxicity Assay to monitor cytotoxicity in HepG2 cells - 40 hour (AID 1224879); note: nearly all actives have a fitted effect of over 40% in size
Summary of the method: as §4

[10] = qHTS RealTime-Glo MT Cell Viability Assay in HEK293 cells - 0 hour (AID 1224880)
Summary of the method: as §3

[11] = A CellTox Green Cytotoxicity Assay to monitor cytotoxicity in HEK293 cells - 32 hour (AID 1224881); note: nearly all actives have a fitted effect of over 40% in size
Summary of the method: as §1

[12] = A CellTox Green Cytotoxicity Assay to monitor cytotoxicity in HepG2 cells - 0 hour (AID 1224882); note: nearly all actives have a fitted effect of over 35% in size
Summary of the method: as §4

[13] = A CellTox Green Cytotoxicity Assay to monitor cytotoxicity in HepG2 cells - 32 hour (AID 1224883); note: nearly all actives have a fitted effect of over 50% in size
Summary of the method: as §4

[14] = A CellTox Green Cytotoxicity Assay to monitor cytotoxicity in HEK293 cells - 8 hour (AID 1224884); note: nearly all actives have a fitted effect of over 35% in size
Summary of the method: as §1

[15] = qHTS RealTime-Glo MT Cell Viability Assay in HepG2 cells - 16 hour (AID 1224885); note: nearly all actives have a fitted effect of over 50% in size
Summary of the method: as §5

[16] = qHTS RealTime-Glo MT Cell Viability Assay in HEK293 cells - 24 hour (AID 1224886)
Summary of the method: as §2

[17] = A CellTox Green Cytotoxicity Assay to monitor cytotoxicity in HEK293 cells - 16 hour (AID 1224888); note: nearly all actives have a fitted effect of over 35% in size
Summary of the method: as §1

[18] = qHTS RealTime-Glo MT Cell Viability Assay in HepG2 cells - 0 hour (AID 1224889); note: nearly all actives have a fitted effect of over 50% in size
Summary of the method: as §5

[19] = A CellTox Green Cytotoxicity Assay to monitor cytotoxicity in HepG2 cells - 8 hour (AID 1224890); note: nearly all actives have a fitted effect of over 45% in size
Summary of the method: as §4

[20] = qHTS RealTime-Glo MT Cell Viability Assay in HEK293 cells - 8 hour (AID 1224887)
Summary of the method: as §3
% is set by controls: 0 for no effect and ±100 for the full control effect.

CC(C)=CC(=O)O
inactive: Potency [1] | Potency [2] | outcome [3] | max response [4] 10.8% | Potency [5] | Potency [6] | Potency [7] | Potency [8] | Potency [9] | outcome [10] | Potency [11] | Potency [12] | Potency [13] | Potency [14] | outcome [15] | Potency [16] | Potency [17] | Potency [18] | Potency [19]

CCCC(C)C(=O)O (stereo not given)
inactive: Potency [1] | Potency [2] | outcome [3] | max response [4] -23.4% | Potency [5] | Potency [6] | Potency [7] | Potency [8] | Potency [9] | outcome [10] | Potency [11] | Potency [12] | Potency [13] | Potency [14] | outcome [15] | Potency [16] | Potency [20] | Potency [17] | Potency [18] | Potency [19]

NC(CS)C(=O)O (stereo not given)
inactive: Potency [1] | Potency [2] | outcome [3] | max response [4] 1.35% | Potency [5] | Potency [6] | Potency [7] | Potency [8] | Potency [9] | outcome [10] | Potency [11] | Potency [12] | Potency [13] | Potency [14] | outcome [15] | Potency [16] | Potency [20] | Potency [17] | Potency [18] | Potency [19]

NCCN1CCNC1=O
inactive: Potency [1] | Potency [2] | outcome [3] | max response [4] 0.993% | Potency [5] | Potency [6] | Potency [7] | Potency [8] | Potency [9] | outcome [10] | Potency [11] | Potency [12] | Potency [13] | Potency [14] | outcome [15] | Potency [16] | Potency [20] | Potency [17] | Potency [18] | Potency [19]

NCC[C@H](O)C(=O)N[C@@H]1C[C@H](N)[C@@H](O[C@H]2O[C@H](CN)[C@@H](O)[C@H](O)[C@H]2O)[C@H](O)[C@H]1O[C@H]1O[C@H](CO)[C@@H](O)[C@H](N)[C@H]1O
inactive: cytotoxicity increase [1] -3.46% [at 0.29 µM] | activity change, negative = cytotoxicity [2] -0.0333% [at 0.29 µM] | viability change, negative = cytotoxic [3] -0.5% [at 0.29 µM] | max response [4] 5.14% | activity change [5] 2.36% [at 0.29 µM, active compounds read high] | cytotoxicity increase [6] -3.16% [at 0.29 µM] | activity change, negative = cytotoxic [7] -1.54% [at 0.29 µM] | cytotoxicity [8] -1.2% [at 0.29 µM] | cytotoxicity increase [9] -4.11% [at 0.29 µM] | activity change, negative = cytotoxicity [10] 1.06% [at 0.29 µM] | cytotoxicity increase [11] 0.628% [at 0.29 µM] | cytotoxicity [12] -4.16% [at 0.29 µM] | cytotoxicity increase [13] -0.727% [at 0.29 µM] | cytotoxicity increase [14] -8.01% [at 0.29 µM] | activity change, negative = cytotoxic [15] 3.3% [at 0.29 µM] | activity change, negative = cytotoxicity [16] 4.59% [at 0.29 µM] | activity change, negative = cytotoxicity [20] 2.61% [at 0.29 µM] | activity change [17] 0.183% [at 0.29 µM, active compounds read high] | activity change, negative = cytotoxicity [18] 7.1% [at 0.29 µM] | cytotoxicity increase [19] -0.472% [at 0.29 µM]

N[C@@H](CS)C(=O)O
inactive: Potency [1] | Potency [2] | outcome [3] | max response [4] 9.81% | Potency [5] | Potency [6] | Potency [7] | Potency [8] | Potency [9] | outcome [10] | Potency [11] | Potency [12] | Potency [13] | Potency [14] | outcome [15] | Potency [16] | Potency [20] | Potency [17] | Potency [18] | Potency [19]

CC(=O)c1ccc(C)cc1
inactive: Potency [1] | Potency [2] | outcome [3] | max response [4] -0.83% | Potency [5] | Potency [6] | Potency [7] | Potency [8] | Potency [9] | outcome [10] | Potency [11] | Potency [12] | Potency [13] | Potency [14] | outcome [15] | Potency [16] | Potency [20] | Potency [17] | Potency [18] | Potency [19]

CO[Si](OC)(OC)OC
inactive: Potency [1] | Potency [2] | outcome [3] | max response [4] 16.8% | Potency [5] | Potency [6] | Potency [7] | Potency [8] | Potency [9] | outcome [10] | Potency [11] | Potency [12] | Potency [13] | Potency [14] | outcome [15] | Potency [16] | Potency [20] | Potency [18]

Cn1ccc2cc3c(cc21)CCN3C(=O)Nc1cccnc1
inactive: cytotoxicity increase [1] -10.7% [at 15.8 µM] | activity change, negative = cytotoxicity [2] -8.97% [at 15.8 µM] | viability change, negative = cytotoxic [3] -3.74% [at 15.8 µM] | max response [4] -5.83% | activity change [5] -2.97% [at 15.8 µM, active compounds read high] | cytotoxicity increase [6] -8.93% [at 15.8 µM] | activity change, negative = cytotoxic [7] -1.69% [at 15.8 µM] | cytotoxicity [8] -8.65% [at 15.8 µM] | cytotoxicity increase [9] -12.1% [at 15.8 µM] | activity change, negative = cytotoxicity [10] -0.254% [at 15.8 µM] | cytotoxicity increase [11] 1.72% [at 15.8 µM] | cytotoxicity [12] -1.51% [at 15.8 µM] | cytotoxicity increase [13] -9.84% [at 15.8 µM] | cytotoxicity increase [14] -5.84% [at 15.8 µM] | activity change, negative = cytotoxic [15] -4.07% [at 15.8 µM] | activity change, negative = cytotoxicity [16] -8.85% [at 15.8 µM] | activity change [17] -2.95% [at 15.8 µM, active compounds read high] | activity change, negative = cytotoxicity [18] -0.377% [at 15.8 µM] | cytotoxicity increase [19] -6.36% [at 15.8 µM]

C=C[Si](OC)(OC)OC
inactive: Potency [1] | Potency [2] | outcome [3] | max response [4] 16.1% | Potency [5] | Potency [6] | Potency [7] | Potency [8] | Potency [9] | outcome [10] | Potency [11] | Potency [12] | Potency [13] | Potency [14] | outcome [15] | Potency [16] | Potency [20] | Potency [17] | Potency [18]

COCc1ccc(COC)cc1
inactive: Potency [1] | Potency [2] | outcome [3] | max response [4] 4.98% | Potency [5] | Potency [6] | Potency [7] | Potency [8] | Potency [9] | outcome [10] | Potency [11] | Potency [12] | Potency [13] | Potency [14] | outcome [15] | Potency [16] | Potency [20] | Potency [17] | Potency [18] | Potency [19]

CCOC(=O)[C@H](CCc1ccccc1)N[C@@H](C)C(=O)N1CCC[C@H]1C(=O)O
inactive: Potency [1] | Potency [2] | outcome [3] | max response [4] -0.439% | Potency [5] | Potency [6] | Potency [7] | Potency [8] | Potency [9] | outcome [10] | Potency [11] | Potency [12] | Potency [13] | Potency [14] | outcome [15] | Potency [16] | Potency [20] | Potency [17] | Potency [18] | Potency [19]
